Data as given in PubChem BioAssay (Tox21).
Results filed as inconclusive are left out. A number with no mark means an inactive call. The source made the active and inactive calls. The call rests on the fitted dose curve.

Experiment: qHTS assay to identify small molecule agonists of the AP-1 signaling pathway - cell viability counter screen (AID 1159525); further: nearly all actives have a fitted effect of over 55% in size
Settings: ME-180 (cervical carcinoma) AP-1-bla cells viability, ATP luminescence, 5 h; series mostly up to 76.8 µM; viability change, negative = cytotoxic: at the top concentration
Source text: National Center for Advancing Translational Sciences [NCATS]
NIH Chemical Genomics Center [NCGC]
U.S. Environmental Protection Agency [EPA]
National Institutes of Environmental Health Sciences [NIEHS]
National Toxicology Program [NTP]
U.S. Food and Drug Administration [FDA]
Activator protein-1 (AP-1), a transcription factor, plays an important role in tumor genesis by regulating genes involved in cell proliferation, differentiation, apoptosis, and angiogenesis. AP-1 activity is induced by a complex network of signaling pathways that involves extracellular signals, such as growth factors. The AP-1 protein complex formed from c-Fos and c-Jun binding to the AP-1 response element results in transcriptional activation of genes containing such elements within their promoter.
Low molecular weight molecules have been discovered and developed to modulate various components of these signaling pathways, for example, MAP kinase inhibitors. However, many points of pathway modulation remain untested due to the lack of chemical probes making this signaling locus of general interest.
Using a beta-lactamase reporter-gene under control of the AP-1 response element, a cell-based assay [CellSensor(TM) AP-1-bla ME-180 developed by Invitrogen Corp.] was used to measure EGF-induced signaling. The Tox21 10K library compounds were measured for their ability to positively modulate the action of EC50 EGF on reporter gene activity. Compounds were screened in a 15-pt titration series in 1536-well format. The cytotoxicity of the Tox21 compound library against this cell line was tested in parallel by measuring the intra cellular ATP content in the same wells.
Tox21 Assay Protocol Summary:
2500 cells/5uL in Opti-MEM medium containing 0.5% dialyzed FBS, 0.1 mM NEAA, 1 mM sodium pyruvate and 10 mM HEPES was dispensed into 1536-well black wall/clear bottom plates using a Multidrop dispenser and cells were cultured at 37 degrees Celsius overnight. Next day 23 nL of compounds dissolved in DMSO, positive controls or DMSO were delivered to each well using a pin tool. The plates were incubated at 37 degrees Celsius for 5 hours. 1 uL of LiveBLAzerTM B/G FRET substrate (Solution A+B+C+D) was added to each well using a Flying Reagent Dispenser. After incubated at room temperature for 2.5 hours the plates were measured on an EnVision plate reader at Excitation 405nm, Emission1=460nm and Emission 2=530nm. The %Activity was determined from the ratio of 460nm/530nm.
After the plates were read for Beta-Lactamase assay on Envision; 3 ul Cell Titer Glo (Promega) was added to measure the cytotoxicity and the plates were then incubated at RT in dark for 30 min. The luminescence was read on ViewLux (Perkin Elmer, Shelton, CT) using 6 sec exposure. ViewLux data was expressed as relative luminescence units.
For primary data analysis, raw plate reads for each titration point were first normalized relative to […] EGF control (100%) and DMSO only wells (basal, 0%).
For primary data analysis for viability assay, raw plate reads for each titration point were first normalized Tetra n-octyl ammonium bromide control (-100%) and DMSO (control, 100%).

**Q.** Which “viability change, negative = cytotoxic” value does the source give for `C=CC(=O)OCC(C)C` here?
**A.** The value was 1.52%.

**Q.** For `Cl/C=C\C[N+]12CN3CN(CN(C3)C1)C2`, which “viability change, negative = cytotoxic” value is on record?
**A.** The value was -4.05%.

**Q.** For `C=CC(=O)OCC(C)O` (stereo not given), which “viability change, negative = cytotoxic” value is on record?
**A.** Its value is 6.48%.

**Q.** For `NC(=O)CI`, which “viability change, negative = cytotoxic” value is on record?
**A.** Its value is -19.8%.

**Q.** With `ClCCCCBr` as the compound, how does the “viability change, negative = cytotoxic” value read?
**A.** Its value is 5.95%.

**Q.** With `CN1C[C@H](CNC(=O)OCc2ccccc2)C[C@@H]2c3cccc4c3c(cn4C)C[C@H]21` as the compound, how does the “viability change, negative = cytotoxic” value read?
**A.** Its value is -4.24% [at 35.3 µM].

**Q.** With `CN1[C@@H]2CC[C@H]1CC(OC(=O)c1cc(Cl)cc(Cl)c1)C2` (stereo not given in full) as the compound, how does the “viability change, negative = cytotoxic” value read?
**A.** The value was -5.91% [at 35.3 µM].

**Q.** With `O=C(Nc1ccccc1)Nc1cnns1` as the compound, how does the “viability change, negative = cytotoxic” value read?
**A.** Its value is 0.63%.

**Q.** For `CCOP(=S)(OCC)SCn1nnc2ccccc2c1=O`, which “viability change, negative = cytotoxic” value is on record?
**A.** The value was -13.3%.

**Q.** With `O=C1CN=C(c2ccccc2)c2cc(Cl)ccc2N1CC1CC1` as the compound, how does the “viability change, negative = cytotoxic” value read?
**A.** The value was -0.558%.

**Q.** Which “viability change, negative = cytotoxic” value does the source give for `CCOP(O)OCC` here?
**A.** Its value is 0.091%.

**Q.** With `COP(=S)(OC)Oc1ccc([N+](=O)[O-])cc1Cl` as the compound, how does the “viability change, negative = cytotoxic” value read?
**A.** Its value is 1.49%.

**Q.** With `CCCCCCC#N` as the compound, how does the “viability change, negative = cytotoxic” value read?
**A.** The value was -7.55%.

**Q.** For `O=C1C(=O)c2cccc3cccc1c23`, which “viability change, negative = cytotoxic” value is on record?
**A.** The value was -1.81%.

**Q.** With `Clc1cc(C(Cl)(Cl)Cl)cnc1Cl` as the compound, how does the “viability change, negative = cytotoxic” value read?
**A.** The value was 0.0003%.

**Q.** With `Cc1c(F)c(F)c(COC(=O)C2C(/C=C(\Cl)C(F)(F)F)C2(C)C)c(F)c1F` (stereo not given) as the compound, how does the “viability change, negative = cytotoxic” value read?
**A.** The value was -1.66%.

**Q.** Which “viability change, negative = cytotoxic” value does the source give for `Clc1cccc2ccccc12` here?
**A.** Its value is 7.52%.

**Q.** Which “viability change, negative = cytotoxic” value does the source give for `ClCc1ccccc1` here?
**A.** Its value is 0.206%.

**Q.** Which “viability change, negative = cytotoxic” value does the source give for `C=CCC1([C@H](C)CCC)C(=O)NC(=O)NC1=O` here?
**A.** Its value is -1.22%.

**Q.** Which “viability change, negative = cytotoxic” value does the source give for `COc1nn(C(=O)NS(=O)(=O)c2ccccc2OC(F)(F)F)c(=O)n1C` here?
**A.** Its value is 0.875%.

**Q.** Which “viability change, negative = cytotoxic” value does the source give for `O=C(O)C(F)(F)C(F)(F)C(F)(F)C(F)(F)C(F)(F)C(F)(F)C(F)(F)C(F)(F)C(F)(F)F` here?
**A.** Its value is 8.67%.

**Q.** Which “viability change, negative = cytotoxic” value does the source give for `CCOP(=O)(OCC)O/C(=C/Cl)c1ccc(Cl)cc1Cl` here?
**A.** Its value is -10.4%.

**Q.** For `C[C@H]1CNCCc2ccc(Cl)cc21`, which “viability change, negative = cytotoxic” value is on record?
**A.** Its value is 7.27% [at 35.3 µM].

**Q.** With `Cc1ccc(-c2c(Cl)nc(C#N)n2S(=O)(=O)N(C)C)cc1` as the compound, how does the “viability change, negative = cytotoxic” value read?
**A.** The value was 12.1%.

**Q.** For `CCCCC(CC)COP(=O)(Oc1ccccc1)Oc1ccccc1` (stereo not given), which “viability change, negative = cytotoxic” value is on record?
**A.** Its value is -8.89%.

**Q.** With `CC(C)=CCOc1c2occc2cc2ccc(=O)oc12` as the compound, how does the “viability change, negative = cytotoxic” value read?
**A.** The value was 2.79% [at 35.3 µM].

**Q.** Which “viability change, negative = cytotoxic” value does the source give for `CCC(Br)(CC)C(=O)NC(N)=O` here?
**A.** The value was 3.72%.

**Q.** For `COP(=S)(OC)Oc1cc(Cl)c(I)cc1Cl`, which “viability change, negative = cytotoxic” value is on record?
**A.** Its value is -2.35%.

**Q.** Which “viability change, negative = cytotoxic” value does the source give for `C[C@]12CC[C@H]3[C@@H](CCC4=CC(=O)CC[C@@H]43)[C@@H]1CC[C@@H]2OC(=O)CCC1CCCCC1` here?
**A.** Its value is -0.0162% [at 35.3 µM].

**Q.** For `CCCCCCCCCCOC(=O)c1ccccc1C(=O)OCCCCCCCCCC`, which “viability change, negative = cytotoxic” value is on record?
**A.** Its value is 2.7%.

**Q.** For `C=CC(=O)NCNC(=O)C=C`, which “viability change, negative = cytotoxic” value is on record?
**A.** Its value is 0.831%.

**Q.** With `CNC(C)Cc1ccccc1OC` (stereo not given) as the compound, how does the “viability change, negative = cytotoxic” value read?
**A.** Its value is 2.62% [at 35.3 µM].

**Q.** For `O=S1(=O)OC(c2cc(Br)c(O)c(Br)c2)(c2cc(Br)c(O)c(Br)c2)c2ccccc21`, which “viability change, negative = cytotoxic” value is on record?
**A.** The value was -17.4%.

**Q.** Which “viability change, negative = cytotoxic” value does the source give for `CCO[C@H]1O[C@@H]2OC3(C)CC[C@H]4[C@H](C)CC[C@@H]([C@H]1C)[C@@]24OO3` here?
**A.** The value was 1.54% [at 35.3 µM].

**Q.** Which “viability change, negative = cytotoxic” value does the source give for `CC(Cl)C(C)Cl` (stereo not given) here?
**A.** The value was -2.97%.

**Q.** With `O=[N+]([O-])c1ccccc1CCl` as the compound, how does the “viability change, negative = cytotoxic” value read?
**A.** The value was 5.13%.

**Q.** With `CC1(C)[C@H](C=C(Cl)Cl)[C@@H]1C(=O)O[C@@H](C#N)c1cccc(Oc2ccccc2)c1` as the compound, how does the “viability change, negative = cytotoxic” value read?
**A.** The value was -25.9%.

**Q.** For `CCCCOC(=O)c1ccccc1C(=O)OCc1ccccc1`, which Potency is on record?
**A.** Its Potency is “inactive”.

**Q.** Which “viability change, negative = cytotoxic” value does the source give for `Clc1cccc(SC2CCNCC2)n1` here?
**A.** The value was -3.88% [at 35.3 µM].

**Q.** Which “viability change, negative = cytotoxic” value does the source give for `CCCC(Cn1cncn1)c1ccc(Cl)cc1Cl` (stereo not given) here?
**A.** The value was -11.1%.
